Hits are enriched below; roughly 11% of the tested compounds scored in any of these assays.
HP1b chromo inh – HP1-beta chromodomain-methylated histone interaction inhibition; P83916; AlphaScreen HP1-beta / biotin-H3K9me3 peptide binding; Potency, µM (highest dose often 114 µM), for inactives: top-dose activity change, negative = inhibition, hits mostly inhibitors; hit rate 0.56% among 390,000; AID 540317; note: potency is the fitted concentration of half-maximal effect; nearly all actives have a fitted effect of over 70% in size
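AlphaScreen: HP1-beta (50 nM) preformed 30 min with biotin-H3(1-18)K9me3 peptide (50 nM) in PBS pH 7.4, 0.01% Tween-20. Compound added for 30 min at RT, then streptavidin donor/nickel chelate acceptor beads (10 ug/mL) for 30 min.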
G9a inh – blocks human histone lysine methyltransferase G9a. G9a H3K9 monomethylation, AlphaScreen, 2 h. Potency, µM (highest dose often 102 µM), inactives show at the highest dose activity, negative = inhibition, hits mostly inhibitors. hit rate 8.8% among 350,000. AID 504332; note: potency is the fitted concentration of half-maximal effect; % is set by controls: 0 for no effect and ±100 for the full control effect; nearly all actives have a fitted effect of over 75% in size
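G9a (20 nM) preincubated 15 min RT with compounds, then 500 nM biotinylated H3K9 peptide and 20 uM SAM added; 2 h RT reaction. Monomethyl-H3K9 product detected by AlphaScreen with anti-H3K9me1 antibody, streptavidin donor and anti-rabbit IgG acceptor beads.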
JMJD2A Tudor – inhibitors of human JMJD2A Tudor domain; O75164; AlphaScreen JMJD2A-Tudor / H3K4me3 peptide binding; Potency, µM (doses to about 114 µM), without a hit: at the top dose activity change, negative = inhibition, most hits filed as inhibitors; hit rate 4.4% among 390,000; AID 504339; note: potency is the fitted concentration of half-maximal effect; % is set by controls: 0 for no effect and ±100 for the full control effect; nearly all actives have a fitted effect of over 50% in size
PI5P4K alpha inh – inhibitors of human PI5P4K alpha; max response, %; hit rate 1.2% among 330,000; P48426; PI5P4Kalpha enzyme, ADP-Glo luminescence, 60 min; hits give low values; active = max response of -50% or lower; inconclusive = between -30% and -50%; inactive = -30% or higher; note: value at the top dose of about 77 µM; % is set by controls: 0 for no effect and ±100 for the full control effect
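qHTS, 1536-well: enzyme/substrate mix, compound by pin tool, 5 microM ATP final; RT 60 min; ADP-Glo reagents 1 (45 min) then 2 (30 min); luminescence.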
BAZ2B inh – BAZ2B (human) inhibition; AlphaScreen BAZ2B-H3K14Ac peptide displacement; hit rate 4.4% among 360,000; Potency, µM (highest dose often 114 µM), for the others: at the highest dose activity change, negative = inhibition, actives largely listed as inhibitors; AID 504333; note: potency is the fitted concentration of half-maximal effect; % is set by controls: 0 for no effect and ±100 for the full control effect; nearly all actives have a fitted effect of over 60% in size
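In this displacement format the biotinylated H3(5-23) peptide acetylated at Lys14 serves as ligand at 50 nM, with BAZ2B at 50 nM in PBS pH 7.4 containing 0.01% Tween-20. Donor and acceptor beads are 10 ug/mL final.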
L3MBTL1 inh – inhibitors of human L3MBTL1; Q9Y468; AlphaScreen L3MBTL1–H3K9me1 peptide binding; Potency, µM (top dose mostly 57.1 µM), without a hit: top-dose activity, negative = inhibition, most hits filed as inhibitors; hit rate 0.66% among 230,000; note: potency is the fitted concentration of half-maximal effect; % is set by controls: 0 for no effect and ±100 for the full control effect; nearly all actives have a fitted effect of over 60% in size
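Displacement of a biotinylated histone H3(1-15) peptide monomethylated at Lys9 (75 nM) from L3MBTL1 (50 nM) was measured by AlphaScreen after a 30 min room-temperature compound incubation; cefsulodin titration served as intraplate control.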
12-hLO 8HQ R1 – confirmation of human 12-lipoxygenase inhibitors, 8HQ series round 1. hit rate 60% among 35. purified 12-hLO, cuvette UV 234 nm product formation. shares compounds with BAZ2B inh. Potency, µM, most hits filed as inhibitors;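 active = compounds that slowed 12-hLO product formation enough to yield a measured IC50 potency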
Target sequence (P18054 whole entry, looked up): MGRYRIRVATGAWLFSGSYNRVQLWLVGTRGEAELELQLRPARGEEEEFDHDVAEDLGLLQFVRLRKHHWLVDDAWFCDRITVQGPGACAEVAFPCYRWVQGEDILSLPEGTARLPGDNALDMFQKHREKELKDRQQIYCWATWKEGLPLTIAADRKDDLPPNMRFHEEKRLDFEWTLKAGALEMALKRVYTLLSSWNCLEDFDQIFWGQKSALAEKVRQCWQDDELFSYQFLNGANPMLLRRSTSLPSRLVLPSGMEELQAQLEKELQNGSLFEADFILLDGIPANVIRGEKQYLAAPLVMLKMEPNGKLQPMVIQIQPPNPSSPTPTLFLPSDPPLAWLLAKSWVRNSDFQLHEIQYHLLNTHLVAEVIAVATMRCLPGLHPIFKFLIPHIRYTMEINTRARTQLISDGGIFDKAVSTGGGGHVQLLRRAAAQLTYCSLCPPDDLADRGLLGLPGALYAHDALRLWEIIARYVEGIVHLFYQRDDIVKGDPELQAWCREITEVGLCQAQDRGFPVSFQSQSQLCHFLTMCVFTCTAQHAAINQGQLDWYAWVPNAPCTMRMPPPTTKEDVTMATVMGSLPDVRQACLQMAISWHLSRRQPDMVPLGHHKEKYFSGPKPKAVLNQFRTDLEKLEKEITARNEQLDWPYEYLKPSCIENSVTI
JMJD2E inh-1 – blocks human JMJD2E demethylase activity. shares compounds with BAZ2B inh. JMJD2E demethylase, FDH-coupled NADH fluorescence. Potency, µM (series often up to 57 µM), for inactives: top-dose activity, negative = inhibition, actives largely listed as inhibitors. hit rate 89% among 130. AID 493212
JMJD2E inh-2 – JMJD2E (human) demethylase inhibition, confirmation | shares compounds with JMJD2A Tudor | Recombinant JMJD2E, FDH-coupled NADH fluorescence (FDH is formaldehyde dehydrogenase) | Potency, µM (highest dose often 56.8 µM), for the others: top-dose activity change, negative = inhibition, most hits filed as inhibitors | hit rate 93% among 140 | AID 2677
FDH counter – blocks Pseudomonas putida formaldehyde dehydrogenase, flagging JMJD2E artifacts; AID 2680; hit rate 10% among 140; Potency, µM (top dose mostly 56.7 µM), inactives show at the top dose activity, negative = inhibition, most hits filed as inhibitors; shares compounds with JMJD2A Tudor; FDH enzyme assay, NADH fluorescence kinetic
JMJD2E MALDI inh – human KDM4E demethylase inhibition. shares compounds with JMJD2A Tudor. recombinant JMJD2E demethylation, MALDI-TOF-MS. Potency, µM, hits mostly inhibitors. hit rate 90% among 45;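 active = compounds whose IC50 for blocking JMJD2E demethylation is below 100 µM; inconclusive = dose dependent effect but IC50 above 100 µM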
Starred values were filed as active, the others as inactive; [ ] = remark or other dose. Unless noted, calls come from the whole dose curve; as a rule, active = well fitted inhibition curve with a large enough effect; inconclusive = small, poorly fitted or top-dose-only effect; inactive = no such curve, though single readings can be large or run the other way.

Results for CCC(=O)NC(c1ccc(F)cc1)c1cc(Cl)c2cccnc2c1O (centres undefined) ?
JMJD2A Tudor: -12%; JMJD2E inh-1: 16µM*; JMJD2E inh-2: 16µM*; FDH counter: -18%

How did CCC(=O)NC(c1cccs1)c1cc([N+](=O)[O-])c2cccnc2c1O (centres undefined) do in these assays?
HP1b chromo inh: -8%; G9a inh: inconclusive; JMJD2A Tudor: 79µM*; PI5P4K alpha inh: -19; BAZ2B inh: 7.9µM*; L3MBTL1 inh: 10µM*; 12-hLO 8HQ R1: 0.8µM*; JMJD2E inh-1: 14µM*; JMJD2E inh-2: 14µM*; FDH counter: -18%

Results for Cc1ccccc1CSc1nnc2[nH]c(=O)cc(C)n12 ?
HP1b chromo inh: 44%; G9a inh: -1%[59 µM]; JMJD2A Tudor: -8%; BAZ2B inh: 2%

What do the screens show for `COc1cc(/C=C2\NC(=O)NC2=O)cc(Br)c1OC`?
HP1b chromo inh: 2%; G9a inh: 80%; JMJD2A Tudor: -7%; PI5P4K alpha inh: 4; BAZ2B inh: -2%

What do the screens show for `CCOC(=O)C1CCCN(C(=O)c2ccc3c(c2)N(Cc2cccc(Cl)c2)C(=O)c2ccccc2S3(=O)=O)C1` (centres undefined)?
HP1b chromo inh: 1%; G9a inh: 2%[59 µM]; JMJD2A Tudor: -14%; BAZ2B inh: 2%

How did Oc1ccc(COc2ccccc2Cl)c2cccnc12 do in these assays?
JMJD2A Tudor: 79µM*; JMJD2E inh-1: 13µM*; JMJD2E inh-2: 13µM*; FDH counter: -27%

What do the screens show for `O=C(NCCCN1CCN(c2ccccc2)CC1)c1nnc(Cc2ccc(F)cc2)o1`?
HP1b chromo inh: 34%; G9a inh: -11%[59 µM]; JMJD2A Tudor: -20%; BAZ2B inh: -18%

How did CCC(=O)NC(c1ccco1)c1cc(Cl)c2cccnc2c1O (centres undefined) do in these assays?
HP1b chromo inh: 2%; G9a inh: 17%; JMJD2A Tudor: inconclusive; PI5P4K alpha inh: inconclusive; BAZ2B inh: 45µM*; L3MBTL1 inh: -28%; 12-hLO 8HQ R1: 1µM*; JMJD2E inh-1: 6.3µM*; JMJD2E inh-2: 6.3µM*; FDH counter: -27%

Results for Fc1ccccc1CSc1nnc(-c2cnccn2)n1Cc1ccco1 ?
HP1b chromo inh: 8%; G9a inh: -16%[59 µM]; JMJD2A Tudor: -24%; PI5P4K alpha inh: -11; BAZ2B inh: -21%; L3MBTL1 inh: inconclusive

How did Oc1cc(NCCN2CCOCC2)cc2cccnc12 do in these assays?
HP1b chromo inh: 22%; G9a inh: inconclusive; JMJD2A Tudor: 22µM*; BAZ2B inh: 2.8µM*; L3MBTL1 inh: inconclusive; JMJD2E inh-1: inconclusive; JMJD2E inh-2: 18µM*; FDH counter: -27%; JMJD2E MALDI inh: 26*

How did O=C(O)c1ccnc2c(O)cccc12 do in these assays?
G9a inh: 43%[12.7 µM]; BAZ2B inh: 1.8µM*; L3MBTL1 inh: 13µM*; JMJD2E inh-1: 1.4µM*; JMJD2E inh-2: 1.4µM*; JMJD2E MALDI inh: 8.2*

Results for O=S(=O)(NCc1ccccc1F)c1ccc(O)c2ncccc12 ?
JMJD2E inh-1: 23µM*; JMJD2E inh-2: 18µM*; FDH counter: -36%

How did COc1ccccc1C(=O)N(c1ccc(C)cc1)S(=O)(=O)c1ccc(Cl)cc1 do in these assays?
HP1b chromo inh: 20%; G9a inh: 4%[59 µM]; JMJD2A Tudor: -19%; BAZ2B inh: 0%

How did Oc1cccc2cc(-c3ccccc3)cnc12 do in these assays?
JMJD2E inh-1: 16µM*; JMJD2E inh-2: 16µM*; FDH counter: 0%

Results for Cc1ccc(OCCCCN2CCCCC2)cc1 ?
HP1b chromo inh: 31%; G9a inh: -3%[59 µM]; JMJD2A Tudor: -7%; PI5P4K alpha inh: 1; BAZ2B inh: -30%; L3MBTL1 inh: 1%

Results for FC(F)(F)c1ccc(C2=Nc3ccccc3NC(c3cccs3)=N2)cc1 ?
HP1b chromo inh: 10%; G9a inh: 4%[59 µM]; JMJD2A Tudor: -21%; BAZ2B inh: -8%

What do the screens show for `O=C(Nc1ccccc1F)c1ccc(O)c2ncccc12`?
G9a inh: 2%[12.7 µM]; BAZ2B inh: 20µM*; L3MBTL1 inh: 28µM*; JMJD2E inh-1: 29µM*; JMJD2E inh-2: 35µM*; JMJD2E MALDI inh: 41*

How did COc1cccc(CNC(=O)c2[nH]c3cc(C)ccc3c2Sc2ccccc2)c1 do in these assays?
HP1b chromo inh: 4%; G9a inh: inconclusive; JMJD2A Tudor: inconclusive; BAZ2B inh: -32%

How did O=C1C2C3C=CC(CC3)C2C(=O)N1/N=C/c1ccc(O)c(O)c1 (centres undefined) do in these assays?
HP1b chromo inh: inconclusive; G9a inh: inconclusive; JMJD2A Tudor: -23%; PI5P4K alpha inh: inconclusive; BAZ2B inh: inconclusive; L3MBTL1 inh: -7%

Results for Oc1ccc(CCc2ccccc2)c2cccnc12 ?
JMJD2A Tudor: 45µM*; JMJD2E inh-1: 7.1µM*; JMJD2E inh-2: 9.1µM*; FDH counter: 9%; JMJD2E MALDI inh: 90*

Results for CCC(=O)NC(c1ccc(C)s1)c1cc(Cl)c2cccnc2c1O (centres undefined) ?
JMJD2A Tudor: -23%; 12-hLO 8HQ R1: 3.5µM*; JMJD2E inh-1: -6%; JMJD2E inh-2: 10µM*; FDH counter: -9%

Results for S=c1[nH]nc(CNc2ccc(Cl)cc2)n1Cc1ccccc1 ?
HP1b chromo inh: 20%; G9a inh: inconclusive; JMJD2A Tudor: -2%; PI5P4K alpha inh: -8; BAZ2B inh: -34%; L3MBTL1 inh: -16%

Results for NC(=O)c1ccc(O)c2ncccc12 ?
JMJD2A Tudor: 13µM*; JMJD2E inh-1: 4.6µM*; JMJD2E inh-2: 4.6µM*; FDH counter: -9%; JMJD2E MALDI inh: 90*

High-throughput results as filed in PubChem BioAssay.
